Source: PubChem
The list is not random: actives were taken first. Their share in the collection is about 3%.
TrxR1 substrate: is turned over as a substrate by rat TrxR1; O89049; purified TrxR1 substrate turnover, NADPH consumption readout; Potency, µM (titrated, usually from 114 µM), for the others: top-dose activity change, negative = substrate turnover; 390,000 tested, 0.01% active; note: % is set by controls: 0 for no effect and ±100 for the full control effect; nearly all actives have a fitted effect of over 50% in size
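Rat TrxR1, dispensed at 90 nM, was prereduced with 400 uM NADPH (final) for 5 min at ~22 deg C, then incubated with compound 15 min before 400 uM selenite. A first-read NADPH fluorescence drop versus no-compound background flagged substrates.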
GALK inhibitor: blocks human galactokinase activity | Purified GALK, Kinase-Glo residual ATP luminescence | Potency, µM (top dose mostly 57.5 µM), for the others: at the top dose activity change, negative = inhibition, usual class: inhibitors | 270,000 tested, 0.007% active; note: % is set by controls: 0 for no effect and ±100 for the full control effect
Target sequence (P51570 whole entry, looked up): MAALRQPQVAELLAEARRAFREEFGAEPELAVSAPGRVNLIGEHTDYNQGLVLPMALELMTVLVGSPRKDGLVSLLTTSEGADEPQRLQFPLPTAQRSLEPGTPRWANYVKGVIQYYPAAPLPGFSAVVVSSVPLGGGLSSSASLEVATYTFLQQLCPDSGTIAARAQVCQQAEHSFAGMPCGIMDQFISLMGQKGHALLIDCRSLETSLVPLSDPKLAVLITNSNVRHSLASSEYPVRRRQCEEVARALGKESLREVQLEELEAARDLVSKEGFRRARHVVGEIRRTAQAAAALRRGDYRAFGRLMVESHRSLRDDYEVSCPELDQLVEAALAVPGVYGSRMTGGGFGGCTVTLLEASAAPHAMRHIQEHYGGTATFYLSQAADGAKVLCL
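ATP-depletion format; final 35 uM ATP, 100 uM D-galactose, 5 nM enzyme; pH 8.0 HEPES/Mg2+ buffer; 60 min RT; luminescence read 10 min after detection reagent.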
Nrf2 ARE act: activators of Nrf2 (ARE) signaling. AREc32 ARE-luciferase reporter (MCF7-derived line), luminescence, 24 h. AID 624171. Potency, µM (series often up to 46.1 µM), for the others: at the highest dose activation, hits mostly activators. 410,000 tested, 0.31% active; note: % of control where 0% means no effect; nearly all actives have a fitted effect of over 65% in size
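Luciferase luminescence (Steady-Glo, 30 min at room temperature) served as the read-out of ARE activation in AREc32 cells treated with compounds for 24 hr at 37 deg C.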
A549 tox: kills or reduces viability of A549 cells in Nrf2 counter-screen. A549 ARE-Fluc cells, CellTiter-Fluor viability, 18-24 h. Potency, µM (top dose mostly 46 µM), for inactives: at the top dose activity change, negative = cytotoxicity, hits mostly inhibitors. 390,000 tested, 0.16% active. AID 504648; note: % is set by controls: 0 for no effect and ±100 for the full control effect
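A549 ARE-Fluc cells in 5% FBS OPTI-MEM, 5000 cells/well, rested 2 h then exposed to compounds in concentration-response for 18-24 h at 37 °C. Viability by CellTiter-Fluor fluorescence (Ex 405/Em 525) after 30 min; luciferase luminescence (BugLite, 15 min, RT) read afterwards.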
Nrf2 inh: blocks Nrf2 signaling; A549 ARE-Fluc reporter, luciferase luminescence, 18-24 h; 360,000 tested, 2.1% active; Potency, µM (doses to about 46 µM), without a hit: at the top dose activity change, negative = inhibition, usual class: inhibitors; note: % is set by controls: 0 for no effect and ±100 for the full control effect; nearly all actives have a fitted effect of over 60% in size
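Quantitative HTS in A549 cells stably bearing an antioxidant response element-firefly luciferase construct. Inhibition of Nrf2-driven transcription was scored by luminescence after 18-24 h of compound exposure at 37 °C.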
TrxR1 inh: rat TrxR1 inhibition; recombinant rTrxR1, NADPH fluorescence consumption, selenite substrate; Potency, µM (series often up to 114 µM), for inactives: top-dose activity change, negative = inhibition, most hits filed as inhibitors; 390,000 tested, 1% active; AID 588453; note: % is set by controls: 0 for no effect and ±100 for the full control effect; nearly all actives have a fitted effect of over 65% in size
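Rat TrxR1 (90 nM in the dispensed reagent) was pre-reduced with 400 uM NADPH for 5 min at room temperature, then incubated with compound for 15 min. After 400 uM selenite was added, NADPH fluorescence (Ex 340/Em 450 nm) was followed for 8 min.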
* = called active by the depositor; ? = inconclusive; · = no result shown; [ ] = remark or other dose. Calls come from the whole dose curve; as a rule, active = well fitted curve in the direction sought with a large enough effect; inconclusive = small, poorly fitted or top-dose-only effect, or another doubt; inactive = no such curve, though single readings can be large; an effect the other way counts as inactive or inconclusive. Potency is the fitted concentration of half-maximal effect.

SMILES	TrxR1 substrate	GALK inhibitor	Nrf2 ARE act	A549 tox	Nrf2 inh	TrxR1 inh
Cc1cc(C2C(C#N)=C(N)SC(N)=C2C#N)c(C)s1	-5%	-1%	11%	-14%	4%	32µM*
O=C1c2cc(S(=O)(=O)NCCO)ccc2-c2ccc(S(=O)(=O)NCCO)cc21	6%[57.1 µM]	-1%	0%	-3%	-8%	13%[11.4 µM]
Cc1c(C(C)C)c(=O)n(-c2ccc(S(=O)(=O)N3CCOCC3)cc2)n1C	9%	8%	0%	1%	?	22%[57.1 µM]
O=S(NCc1ccccc1)C12CC3CC(CC(C3)C1)C2 (centres undefined)	5%	-3%	-1%	-3%	24%	0%
N#C/C(=C(/O)COc1ccc(Cl)cc1)c1nc2ccccc2s1	4%[57.1 µM]	?	2%	16µM*	23µM*	4%[57.1 µM]
C=CCN=c1scc(-c2ccc3c(c2)NC(=O)CO3)n1/N=C(\C)c1ccccn1	6%	1%	8%	?	16µM*	19%[57.1 µM]
COC(=O)c1c(NC(=O)/C=C/C(=O)O)sc(C)c1-c1ccc(C)cc1	-4%[57.1 µM]	-5%	20µM*	-26%	?	-3%[57.1 µM]
CSc1ccc(CCNC(=O)c2ccc3c(Cl)c4c(nc3c2)CCCC4)cc1	0%	·	-1%	?	-21%	36%
CCC(C)S(=O)(=O)c1oc(-c2ccc(F)cc2)nc1S(=O)(=O)c1ccc(F)cc1 (centres undefined)	12%	·	-5%	?	?	2µM*
Cc1ccc(NC(=O)COc2ccccc2C(=O)Nc2ccccc2)cc1	-4%	·	·	·	·	3%
c1cnc2c(c1)ccc1cccnc12	9%[57.1 µM]	0%	10%	?	5.8µM*	12%[57.1 µM]
COC(=O)c1[nH]c2ccc(C)cc2c1NC(=O)CN1CCC(C)CC1	20%[57.1 µM]	0%	0%	-18%	?	-8%[57.1 µM]
CCCS(=O)(=O)c1nc(S(=O)(=O)c2ccc(C)cc2)c(NCc2ccccn2)s1	1%	1%	3%	13%	-15%	20µM*
CCOc1ccccc1C(=O)N(Cc1ccc(N(C)C)cc1)CC1CCCO1 (centres undefined)	5%	·	0%	0%	-5%	19%
CC(C)Cn1cnc2c(Sc3c([N+](=O)[O-])ncn3C)nc(N)nc21	-8%	·	4%	?	8%	2µM*
Cn1c(=O)oc2cc(S(=O)(=O)CCC(=O)N3CCN(c4cccc(Cl)c4)CC3)ccc21	8%	·	-1%	1%	-6%	28%
Cc1ccc(Cl)cc1-n1c(CCC(=O)O)ccc1-c1cccs1	2%	·	10%	9%	-9%	-16%
CCc1ccc(OC(=O)CSc2nnc(-c3ccc(OC)c(OC)c3)o2)cc1	0%	·	-1%	2%	20%	7%
Oc1ccc(Br)cc1C1C=C(c2ccc3c(c2)OCO3)NC(c2ccc(F)c(Br)c2)N1 (centres undefined)	1%	·	·	-17%	?	?
Cc1cc(NC(=O)c2cccc(S(=O)(=O)N(C)C)c2)n(-c2ccccn2)n1	-4%	3%	0%	-12%	26µM*	10%
Cc1ccc(S(=O)(=O)N2CCN(C(=O)c3cc(S(=O)(=O)N4CCOCC4)ccc3Cl)CC2)c(C)c1	1%	·	0%	-4%	21µM*	19%
CCCCNC(=O)N1CCN(c2ccnc3cc(Cl)ccc23)CC1	8%[57.1 µM]	2%	0%	-4%	10µM*	-2%[57.1 µM]
Cc1ccc2c(c1)N(C(=O)CCC(=O)NCc1cccs1)CC(C)O2 (centres undefined)	5%	·	0%	14%	21%	-2%
CCc1ccc(-n2c(CCC(=O)O)ccc2-c2cccs2)cc1	8%	·	14%	0%	7%	35µM*
CCOc1ccccc1NC(=O)c1ccc2c(Cl)c3c(nc2c1)CCC3	-2%	·	-1%	5%	?	-1%
CC(=O)/C=C/n1c(=S)oc2ccccc21	-3%[57.1 µM]	0%	?	?	?	3.2µM*
